The text below walks through data of PubChem BioAssay AID463173 (ICCB-Longwood Screening Facility, Harvard Medical School, 2010).

Screen size: about 52,000 compounds; about 4,300 (8.3%) were called active. Shown is part of a subset that was picked to be rich in actives. Values without a mark were called inactive. No stated cut-off is given here; in the data, active means survival mostly below about 52% (no sharp cut-off); inactive means mostly above about 56%.

The test system of this test is DeltatarO mutant. Description: S. aureus survival, RN4220 and DeltatarO strains – OD600, teichoic acid synthesis inhibitors, primary screen (AID 463173). The note with it: S. aureus RN4220 wild type/DeltatarO growth, OD600, 18 h, stronger effect = lower value, screened at 18.75 µg/mL (by protocol).
Take `Cc1cc(C)c(S(=O)(=O)NCC(c2ccco2)S(=O)(=O)c2ccccc2)c(C)c1` (stereo unspecified): the survival is 99%.

Turning to `CCOC(=O)c1c(Nc2ccc(OC)cc2)nnc(-c2ccccc2)c1-c1ccccc1`, the survival is 7% (active).

`CCOc1ccc(-c2c(C)nn3c(C)c(C(=O)NCCc4ccccc4)cnc23)cc1OCC`: the survival was 54%.

Take `CCOc1ccc(CC(=O)NCc2ccc3c(c2)CCN3C(=O)c2ccccc2)cc1OCC`: the survival is 72%.

Consider `CC1CCN(S(=O)(=O)c2ccc(NC(=O)Nc3ccccc3)cc2)CC1`, for which the survival is 9% (active).

As for `CCOc1cc(C(=O)NCc2nc(-c3cccc(C)c3)no2)cc(OCC)c1OCC`, the survival was 70%.

As for `Cc1cccc(N2CCN(c3nc4ccccc4c4nc(-c5ccccc5)nn34)CC2)c1C`, the survival was 92%.

As to `COc1ccc(OCC2c3cc(OC)c(OC)cc3CCN2C(=O)c2c(F)cccc2F)cc1` (stereo unspecified), the survival is 112%.

As to `Nc1n[nH]c2c1C1(CCCC1)Cc1ccccc1-2`, the survival was 100%.

`CC(=O)c1cc(C(=O)Nc2cc(C)cc(C)c2)c2ccccn12`: the survival is 43%.

With `COCCCNC(=O)C1CCN(C(=O)c2cc3sccc3n2Cc2ccc(Cl)cc2)CC1`, the survival is 59%.

Turning to `Cc1ccc(C(=O)COC(=O)c2cc(-c3ccc(Cl)cc3)nc3ccccc23)cc1`, the survival was 136%.

For `O=C(Nc1ccc(C(=O)N2CCN(c3ccccc3)CC2)cc1)c1nsc2ccccc12`, the survival is -1% (active).

Regarding `Cc1cc(C)cc(NC(=O)CSc2ccc(-c3cccs3)nn2)c1`, the survival is 73%.

As to `CCOC(=O)c1[nH]c2ccccc2c1NC(=O)c1ccc(OCC)cc1`, the survival is 75%.

Regarding `Cc1cccc(-n2ncc3c(NC4CCCC4)ncnc32)c1`, the survival is 69%.

Turning to `COc1cccc(CNCCSc2nnnn2C)c1OCc1ccc(Cl)cc1`, the survival was 62%.

In the case of `CCc1ccccc1NC(=O)CSc1nncn2c1cc1oc(C)cc12`, the survival was 62%.

With `Cc1cc(-n2c(C)nc3ccccc3c2=O)ccc1NC(=O)c1ccc(C)c([N+](=O)[O-])c1`, the survival was 37% (active).

As to `O=C(Cn1nc(-c2ccc(Cl)cc2)ccc1=O)NCc1ccccc1Cl`, the survival was 70%.

In the case of `COc1ccccc1OC(C)C(=O)Nc1ccc(-c2nc3ccccc3s2)cc1` (stereo unspecified), the survival was 64%.

As to `CCN(CC)C(=O)Cn1c(SCCOc2ccc(Cl)cc2)nc2ccccc21`, the survival was 43% (active).

For `O=C(O)CCn1nnc(-c2cccs2)n1`, the survival is 103%.

For the compound `CCOc1ccc(-c2cc(-c3nc(-c4cc(OC)c(OC)c(OC)c4)no3)[nH]n2)cc1Cl`, the survival was 96%.

For `Cc1cc(C)c(C#N)c(SCC(=O)Nc2sc3c(c2C#N)CCC(C(C)(C)C)C3)n1` (stereo unspecified), the survival is 75%.

As to `COc1ccccc1NC(=O)c1cc2c(C)nn(-c3ccccc3)c2s1`, the survival is 0% (active).

With `Cc1ccc(CNC(=O)CSc2c3c(nc4ccc(Cl)cc24)CCCC3)cc1`, the survival is 76%.

As to `CC(=O)c1ccc(NC(=O)Cn2c(=O)nc(-c3ccccc3)c3cc(Cl)ccc32)cc1`, the survival is 115%.

As for `O=c1cc(CN2CCN(S(=O)(=O)c3ccc(Cl)cc3)CC2)nc2sc(-c3ccccc3F)nn12`, the survival is 104%.

As to `CCC(=O)Oc1c(Sc2ccc(Cl)cc2)c(C)nn1C(C)(C)C`, the survival is 78%.

Regarding `CCOc1ccc(NC(=O)N2CCC(CN3CCCCCC3)CC2)cc1`, the survival is 115%.

Regarding `COC(=O)c1ccccc1NC(=O)c1cc2c(s1)-c1ccccc1OC2`, the survival is 39% (active).

As to `COc1ccccc1NC(=O)C1=C(C)Nc2nc(CCCO)nn2C1c1cccc(O)c1` (stereo unspecified), the survival was 144%.

As for `CCc1ccc(NCc2cc3cc4c(cc3n(CC(=O)Nc3ccc(C)cc3)c2=O)OCO4)cc1`, the survival was 89%.

For `COc1ccccc1C(=O)Nc1ccc2nc(N3CCC(C)CC3)cc(C)c2c1`, the survival was 3% (active).

`CC1CCN(S(=O)(=O)c2ccc3nc(N4CCN(c5ccccc5)CC4)ccc3c2)CC1`: the survival was 78%.

Regarding `Cc1cc(Cl)ccc1NC(=O)CSc1nc2c(c(=O)[nH]1)CCC2`, the survival was 80%.

`Cc1nn(-c2ccccc2)c2sc(C(=O)Nc3cccc(Br)c3)cc12`: the survival is 30% (active).

As to `O=S(=O)(Nc1ccc(F)c(Cl)c1)c1ccc(Br)s1`, the survival was 10% (active).

As for `CCOC(=O)c1sc(NC(=O)C2c3ccccc3Oc3ccccc32)c(C#N)c1C`, the survival is 72%.

On to `Cc1sc2ncn(CC(=O)N(C)c3ccc(Br)cc3)c(=O)c2c1S(=O)(=O)N1CCC(C)CC1`, for which the survival is 70%.

`CCCCCn1c(CCCNC(=O)c2ccccc2OC)nc2ccccc21`: the survival was 53%.

Turning to `Cc1nc2ccc(NC(=O)C3CCCCC3)cc2c(=O)n1Cc1ccccc1`, the survival is 63%.

For the compound `CCN(CC)c1ccc2cc(C(=O)Nc3ccc(NC(C)=O)cc3)c(=O)oc2c1`, the survival was 94%.

`COc1cccc(CNC(=O)CSC2=Nc3ccccc3C3=NC(C)C(=O)N23)c1OC` (stereo unspecified): the survival is 124%.

In the case of `Cc1ccc2c(c1)c(=O)c(C(=O)c1ccc3c(c1)OCO3)cn2Cc1cccc(F)c1`, the survival is 66%.

As for `CCOC(=O)c1c(NC(=O)c2ccc(S(=O)(=O)N(CC(C)C)CC(C)C)cc2)sc2c1CCN(C(=O)OCC)C2`, the survival was 124%.

Regarding `Cc1sc2c(c1C)c(=O)n(CCc1ccccc1)c(=O)n2Cc1cccc(F)c1`, the survival was 16% (active).

Turning to `CCC(=O)N1CCc2cc(Br)cc(S(=O)(=O)N3CCC(C(=O)Nc4ccccc4CC)CC3)c21`, the survival was 84%.

For the compound `Cc1cc(-n2ccnc(NCCc3ccc(S(N)(=O)=O)cc3)c2=O)ccc1Br`, the survival was 94%.

Take `O=C(c1cc2ccccc2oc1=O)N(Cc1ccc(F)cc1)Cc1ccco1`: the survival was 41% (active).

On to `COc1ccc(N(Cc2cccs2)C(=O)COc2cccc(Cl)c2)cc1`, for which the survival is 42% (active).

With `CCOC(=O)c1ccccc1Nc1cc(C)nc2nc(-c3ccco3)nn12`, the survival was 128%.

Consider `Cc1ccc(OCC(=O)Nc2nnc(S(=O)(=O)N3CCc4ccccc43)s2)cc1`, for which the survival is 13% (active).

`O=C(CSc1ncc2c(n1)-c1ccccc1N(Cc1ccc(F)cc1)S2(=O)=O)NCCc1ccccc1`: the survival is 94%.

`COc1ccccc1-c1ccnc2c(-c3ccc(Br)cc3)c(C)nn12`: the survival is 94%.

Consider `Cc1nc(-c2ccc(F)cc2)sc1CCNC(=O)c1ccco1`, for which the survival was 116%.

As to `CN1CCN(c2oc(-c3ccc(COc4ccc(Cl)cc4)o3)nc2C#N)CC1`, the survival is 45% (active).

Consider `CCc1ccccc1NC(=O)c1cc2sc(Cl)cc2n1CC`, for which the survival was 77%.

Turning to `CCC(=O)N1CCc2cc(S(=O)(=O)NC(Cc3ccccc3)C(=O)Nc3ccc(C)cc3)ccc21` (stereo unspecified), the survival is 64%.

As to `Cc1ccc(NC(=O)CSc2nc3ccc(NC(=O)COc4ccc(C)cc4)cc3s2)cc1`, the survival was 83%.

Regarding `CCOC(=O)c1oc2c(c1C)-c1nn(Cc3cccc(Cl)c3)cc1CC2`, the survival is 53%.

Consider `COc1ccc(-n2nc(C(=O)N3CCCC(C)C3)c3c4ccccc4n(C)c3c2=O)cc1` (stereo unspecified), for which the survival was 74%.

As to `Cc1ccc(-c2nc(NC(=O)CSc3nc(C)nc4sc5c(c34)CCCC5)ns2)cc1`, the survival is 53%.

Consider `Cc1ccc(-n2nc3ccc(NC(=O)c4oc5ccccc5c4C)cc3n2)cc1`, for which the survival is 31% (active).

On to `Cc1ccc(CNC(=O)Cn2c(-c3cccs3)cc3cc(Cl)ccc32)cc1`, for which the survival was 79%.

Regarding `Cc1ccc(-c2nc(S(=O)(=O)c3ccc(C)cc3)c(N3CCCCCC3)o2)cc1`, the survival is 70%.

For the compound `CCOc1ccc(S(=O)(=O)NCCc2csc(-c3ccc(Cl)cc3)n2)cc1`, the survival is 91%.

For `CC(=O)Nc1ccc(NC(=O)C(NC(=O)C2CCC(C)CC2)C(C)C)cc1` (stereo unspecified), the survival is 128%.

In the case of `CCOc1ccc(S(=O)(=O)Nc2ccc3c(c2)CCCN3S(=O)(=O)c2ccc(C)cc2)cc1`, the survival was 88%.

As for `CCOc1cccc(NC(=O)C2CC(=O)N(CC)C(=Nc3ccc(F)cc3)S2)c1` (stereo unspecified), the survival is 17% (active).

Turning to `N#CC1(Nc2ccccc2Cl)C(=O)Nc2ccccc21` (stereo unspecified), the survival is 69%.

Take `Cc1ccc(C(=O)/C=C/c2cn(CC(O)CN3CCc4ccccc43)c3ccccc23)cc1` (stereo unspecified): the survival was 73%.

In the case of `CCOC(=O)Cc1c(C)nc2c(-c3ccc(Cl)cc3)c(C(F)(F)F)nn2c1C`, the survival was 63%.

For the compound `COc1ccc2nc(NC(=O)c3nc(S(=O)(=O)Cc4ccccc4F)ncc3Cl)sc2c1`, the survival was 61%.

Consider `O=C(Cn1ncc2c3ccccc3n(Cc3ccccc3F)c2c1=O)NCCCc1ccccc1`, for which the survival is 81%.

Regarding `Cc1ccc(NC(=O)c2ccco2)nc1`, the survival is 108%.

Take `COc1ccc(-c2cc(C(=O)OC(C)C(=O)c3ccccc3)c3cccc(Cl)c3n2)cc1` (stereo unspecified): the survival was 76%.

Take `COC(=O)c1ccc(-c2nc(-c3ccc(OC)c(OC)c3)no2)cc1`: the survival was 64%.

With `CCc1ccc(NC(=O)CN2C(=O)CCSc3ccccc32)cc1`, the survival is 86%.

Consider `Cc1cc(C)c(NC(=O)C2CCN(C(=O)N3CC(C)Oc4ccc(Cl)cc43)CC2)c(C)c1` (stereo unspecified), for which the survival is 56%.

`Cc1cc(C)c(NC(=O)Cn2c(=O)c3cccn3c3ccccc32)c(C)c1`: the survival is 51%.

As for `Cc1ccc(-n2cc(C(=O)OCc3ccc(Cl)cc3)c3ccccc3c2=O)cc1`, the survival was 67%.

As for `COc1ccc(Cn2c(CO)cnc2SCC(=O)NCc2ccco2)cc1`, the survival is -5% (active).

In the case of `Cc1nn(CC(=O)NCc2ccco2)c(=O)c2nn(-c3ccccc3)c(C)c12`, the survival is 92%.

`COc1cc(NC(=O)c2c(C)nn(-c3ccc(F)cc3)c2-n2cccc2)cc(OC)c1`: the survival was 78%.

In the case of `COC(=O)c1cc(NC(=O)CCc2c(C)nc3cc(-c4ccccc4)nn3c2C)cc(C(=O)OC)c1`, the survival is 118%.

Turning to `Cc1ccc(/C=C/c2onc(C)c2S(=O)(=O)N2CCC(C(=O)N3CCN(c4cccc(C)c4)C(C)C3)CC2)cc1` (stereo unspecified), the survival was 67%.

Turning to `O=C(NC1CCCCC1)C(c1ccco1)N(Cc1ccccc1)C(=O)Cn1nnc2ccccc21` (stereo unspecified), the survival is 69%.

Take `COc1cccc(CNS(=O)(=O)c2cc(Br)cc3c2N(C(C)=O)C(C)C3)c1` (stereo unspecified): the survival is 128%.

With `Cc1ccc(NC(=O)CCc2nc(-c3ccccc3F)no2)c(C)c1`, the survival is 93%.

As for `COC(=O)CSc1nc2sc3c(c2c(=O)n1-c1ccccc1C)CC(C)(C)OC3`, the survival was 73%.

Take `CN(C(=O)c1cc2nc(-c3ccco3)cc(C(F)(F)F)n2n1)C12CC3CC(CC(C3)C1)C2`: the survival is 110%.

`CCc1nc2ccc(C(=O)NCCc3ccc(OC)cc3OC)cc2nc1CC`: the survival is 68%.

As to `Cc1nc(N2C(=O)c3oc4ccccc4c(=O)c3C2c2cccc(OCCC(C)C)c2)sc1C` (stereo unspecified), the survival is 59%.

For `COc1ccc(OC)c(CCNC(=O)CCCn2c(=O)c3cccn3c3ccccc32)c1`, the survival was 77%.
